This is a sample that favours compounds with a hit; in the whole collection about 21% have one here.
Cycloheximide cs: Cycloheximide Counterscreen for Small Molecule Inhibitors of Shiga Toxin; cell reporter, cycloheximide protein synthesis inhibition counterscreen; max response, %; 12% of 300,000 active; in the data active = max response mostly above about 13%, no sharp cut-off; inactive = mostly below about 14%; also: read at 38.3 µM for the half of the compounds with a filed dose; 0% is about no effect
Pf growth 96h: Primary qHTS for delayed death inhibitors of the malarial parasite plastid, 96 hour incubation. 6.9% of 320,000 active. Potency, µM (top dose mostly 28.7 µM), without a hit: at the top dose activity change, negative = inhibition, usual class: inhibitors. P. falciparum luciferase reporter growth, 96 h. AID 504834, 2011; also: potency is read from the fitted curve at half-maximal effect; % is scaled to controls: 0 for no effect and ±100 for the full control effect
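Two parasite generations (96 h, 37 C, 5% CO2) of compound exposure in infected erythrocytes (0.05% parasitemia, 2% hematocrit). Luciferase-reporter P. falciparum; decreased luminescence indicates inhibited growth, aimed at apicoplast-acting delayed death.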
Pf growth 48h: Primary qHTS for delayed death inhibitors of the malarial parasite plastid, 48 hour incubation. P. falciparum luciferase growth in erythrocytes, 48 h. Potency, µM (top dose mostly 28.7 µM), for inactives: top-dose activity change, negative = inhibition, most hits filed as inhibitors. 5.9% of 310,000 active; also: potency is read from the fitted curve at half-maximal effect; % is scaled to controls: 0 for no effect and ±100 for the full control effect
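Cell-based growth assay: transgenic P. falciparum expressing firefly luciferase, cultured in red cells within RPMI 1640 containing 0.5% w/v Albumax, 24 mM bicarbonate and gentamycin. A drop in luciferase activity indicates inhibition.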
HCV inh: qHTS Assay for Inhibitors of Hepatitis C Virus (HCV); 3.4% of 340,000 active; Potency, µM (titrated, usually from 41.8 µM), without a hit: at the top dose activity change, negative = inhibition, most hits filed as inhibitors; Huh7.5.1 HCVcc-Cre infection, luciferase reporter, 44 h; AID 651820, 2012; also: potency is read from the fitted curve at half-maximal effect; % is scaled to controls: 0 for no effect and ±100 for the full control effect
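Cells seeded at 1,000/well and cultured 4 h, then compounds added followed by HCVcc-Cre virus (~0.5 moi). After 44 h further culture, luciferase substrate was added, plates held 15 min at room temperature, and luminescence read for 15 sec.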
AMA1-RON2 inh: qHTS for Inhibitors of AMA1-RON; Towards Development of Antimalarial Drug Lead: Primary Screen; Plasmodium falciparum AMA1 (3D7) - RON2 peptide interaction; AlphaScreen AMA1-biotinylated RON2 peptide binding; Potency, µM (titrated, usually from 58.2 µM), inactives show top-dose activity change, negative = inhibition, actives largely listed as inhibitors; 0.2% of 360,000 active; AID 720542, 2013;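 also: potency is read from the fitted curve at half-maximal effect; 0% = vehicle wells and -100% = peptide control; nearly all actives have a fitted effect of over 45% in size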
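AMA1 (3D7) with his tag at 25 nM final met compounds first, then biotinylated RON2 peptide at 25 nM; detection used donor plus acceptor beads, 10 µg/mL apiece, read by AlphaScreen after 30 min at room temperature.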
Shiga toxin inh: A qHTS for Small Molecule Inhibitors of Shiga Toxin; Vero cells, Shiga toxin protein synthesis inhibition reporter; inhibition, % at 38.7 µM; 9.2% of 290,000 active; in the data active = inhibition mostly above about 28%, no sharp cut-off; inactive = mostly below about 43%; also: 0% is about no effect
* hit, by the source's call. Unless noted, calls follow the shape of the dose curve; as a rule, active = well fitted curve in the direction sought with a large enough effect; inconclusive = small, poorly fitted or top-dose-only effect, or another doubt; inactive = no such curve, though single readings can be large; an effect the other way counts as inactive or inconclusive.

`C=CCNC(=O)C1CCN(S(=O)(=O)c2ccc(Br)cc2)CC1` gave Cycloheximide cs 7, Pf growth 48h 10µM*, HCV inh -15%, AMA1-RON2 inh 1% and Shiga toxin inh 24.
Screening Cn1nnnc1SCC(=O)c1ccc2c(c1)OCCO2 returned Cycloheximide cs 38*, Pf growth 96h inconclusive, Pf growth 48h 115%, HCV inh inconclusive, AMA1-RON2 inh -10% and Shiga toxin inh 97*.
Screening COc1cc(/C=N\NC(=O)OC(C)(C)C)ccc1OC(=O)c1ccco1 returned Cycloheximide cs 19, Pf growth 96h 37%, Pf growth 48h inconclusive, HCV inh 7%, AMA1-RON2 inh -7% and Shiga toxin inh 82*.
CCOC(=O)C(NC(=O)c1ccccc1)(Nc1cc(C)on1)C(F)(F)F (stereo unspecified) was read as Cycloheximide cs -1, Pf growth 96h 5.2µM*, Pf growth 48h 19%, HCV inh -20%, AMA1-RON2 inh inconclusive and Shiga toxin inh -8.
`CC(C)Oc1cccc(-c2cc(C(=O)NC(=S)N(C)c3ccccc3C(=O)O)c3ccccc3n2)c1` gave Cycloheximide cs 16, Pf growth 96h -3%, Pf growth 48h 4%, HCV inh -2%, AMA1-RON2 inh 9% and Shiga toxin inh 30.
`CCOC(=O)N1CCC(N2C(=O)c3ccccc3C2Nc2ccccc2)CC1` (stereo unspecified) gave Cycloheximide cs -4, Pf growth 96h inconclusive, HCV inh -10%, AMA1-RON2 inh -5% and Shiga toxin inh -12.
For Cc1cc(NC(=O)c2cc(-c3ccc(O)cc3)on2)no1 the results were Cycloheximide cs 42*, Pf growth 96h 58%, Pf growth 48h 85%, HCV inh -5%, AMA1-RON2 inh -2% and Shiga toxin inh 93*.
`Clc1ccc2nc(CSc3nnc4ccccn34)cn2c1` gave Cycloheximide cs 38*, Pf growth 96h 82%, Pf growth 48h 115%, HCV inh 0%, AMA1-RON2 inh -5% and Shiga toxin inh 92*.
For CCCCOC(=O)c1ccc(NC(=O)COC(=O)CSc2nc(C)cc(C)n2)cc1 the results were Cycloheximide cs 21*, Pf growth 96h 76%, Pf growth 48h 40%, HCV inh -8%, AMA1-RON2 inh 3% and Shiga toxin inh 58*.
COc1ccc2[nH]cc(CCNC(=O)CCC3CCCCC3)c2c1 was read as Cycloheximide cs -4, Pf growth 96h inconclusive, Pf growth 48h -7%, HCV inh -30%, AMA1-RON2 inh -12% and Shiga toxin inh -3.
O=C(Nc1nccs1)NC1CCCCC1 was read as Cycloheximide cs 14, Pf growth 96h 12%, Pf growth 48h 2.9µM*, HCV inh 15%, AMA1-RON2 inh 0% and Shiga toxin inh 18.
For C=C1C(=O)C23CCC4C(C)(C(=O)OC)CCCC4(C)C2CCC1(O)C3 (stereo unspecified) the results were HCV inh 3.2µM* and AMA1-RON2 inh -7%.
C/C(=N/NS(=O)(=O)c1ccccc1)c1ccc(NC(=O)C2CC2)cc1 was read as Cycloheximide cs 2, Pf growth 96h inconclusive, Pf growth 48h 1%, HCV inh 14%, AMA1-RON2 inh 4% and Shiga toxin inh 30.
For Cc1ccc(NC(=O)COC(=O)C2CC2)cc1Cl the results were Pf growth 96h 33%, Pf growth 48h 14%, HCV inh -5% and AMA1-RON2 inh 20%.
Screening O=C(Nc1cccc(NC(=O)c2cccc([N+](=O)[O-])c2)n1)c1cccc([N+](=O)[O-])c1 returned Cycloheximide cs 13, Pf growth 96h inconclusive, Pf growth 48h 31%, HCV inh inconclusive and AMA1-RON2 inh 2%.
For CNc1cncc(-c2ccc(O)cc2)n1 the results were AMA1-RON2 inh 17%.
O=C(NCc1ccccn1)[C@@H]1CCCN1C(=O)[C@@H]1CCCN1 was read as AMA1-RON2 inh 94%.
`CC(NC(=O)c1cc(Br)cs1)C1CCCO1` (stereo unspecified) gave Cycloheximide cs -2, Pf growth 96h 13µM*, Pf growth 48h 71%, HCV inh -12%, AMA1-RON2 inh -7% and Shiga toxin inh 4.
Screening O=C(CSc1cn[nH]n1)Nc1ccccc1C(=O)O returned Cycloheximide cs -1, Pf growth 96h 22%, Pf growth 48h 7%, HCV inh 8%, AMA1-RON2 inh 5% and Shiga toxin inh -2.
`O=C(NN=Cc1ccccc1OC(F)F)c1ccc(NS(=O)(=O)c2cccs2)cc1` gave HCV inh inconclusive and AMA1-RON2 inh 70%.
`COc1ccc2c(c1)C(=NN)c1cc(OC)ccc1-2` gave Cycloheximide cs 45*, Pf growth 96h -52%, Pf growth 48h inconclusive, HCV inh inconclusive, AMA1-RON2 inh -13% and Shiga toxin inh 85.
Screening COC(=O)C[C@@H]1C=C[C@H](NC(=O)c2cnccn2)[C@@H](CO)O1 returned AMA1-RON2 inh 3%.
COC(=O)c1[nH]c2ccccc2c1NC(=O)c1ccccc1F was read as Cycloheximide cs -3, Pf growth 96h 17%, Pf growth 48h 9%, HCV inh 13µM*, AMA1-RON2 inh -7% and Shiga toxin inh 10.
Screening O=C(COc1ccccc1-c1ccccc1)N/N=C/c1cccc2ccccc12 returned Cycloheximide cs -4, Pf growth 96h 9.3µM*, Pf growth 48h inconclusive, HCV inh 1.8µM*, AMA1-RON2 inh -22% and Shiga toxin inh -2.
`CC(=O)Nc1ccc(C(=O)N/C(=C\c2ccccc2)C(=O)Nc2cccc(C(=O)O)c2)cc1` gave Cycloheximide cs -2, Pf growth 96h -6%, Pf growth 48h inconclusive, HCV inh 10%, AMA1-RON2 inh 10% and Shiga toxin inh -9.
`COc1ccc(S(=O)(=O)Nc2c(C)cc(C)cc2C)c2cccnc12` gave Cycloheximide cs -1, Pf growth 96h -19%, Pf growth 48h 23%, HCV inh 14%, AMA1-RON2 inh 12% and Shiga toxin inh -2.
FC(F)(F)c1nc(=S)c2ccccc2[nH]1 was read as Cycloheximide cs 1, Pf growth 96h inconclusive, Pf growth 48h 34%, HCV inh -29%, AMA1-RON2 inh -12% and Shiga toxin inh -3.
